Our source for the Potency values is PubChem BioAssay (Tox21).

Assay [1] can be described thus: qHTS assay to identify small molecule antagonists of the thyroid receptor (TR) signaling pathway (AID 743065). Also: nearly all actives have a fitted effect of over 55% in size. Also: potency is read from the fitted curve at half-maximal effect. The gist of the method:
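GH3.TRE-Luc rat pituitary cells (two TREs driving luciferase) were dosed with compound, then stimulated with 1 nM T3 (final) for 23.5 h at 37 C. ONE-Glo luminescence was the read-out, with CellTiter-Fluor fluorescence as the cytotoxicity counter-screen.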
For orientation: In qHTS, concentration-response curves come from the screen itself.

Assay [2] concerns thyroid hormone receptor (rat, GH3 cells). Kind of assay: qHTS assay to identify small molecule agonists of the thyroid receptor (TR) signaling pathway (AID 743066; calls by dose curve; also: potency is read from the fitted curve at half-maximal effect).
Assay [3] addresses Estrogen receptor (Homo sapiens) (UniProt P03372). Kind of assay: qHTS assay to identify small molecule antagonists of the estrogen receptor alpha (ER-alpha) signaling pathway (AID 743069; active = well fitted curve in the direction sought with a large enough effect in the signal ratio in the repeat runs, not every such curve was filed as active; inconclusive = weak or mixed curves, or effect the other way; inactive = no such curve, though single readings can be large or run the other way; the % refers to the signal ratio; also: potency is read from the fitted curve at half-maximal effect). An outline of the steps:
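HEK293 ER-alpha-UAS-bla GripTite cells, held overnight in 2% charcoal-stripped FBS, 5,000 cells/well, preincubated 4 h, then compound plus 17beta-estradiol for 18 h at 37C. Beta-lactamase read by LiveBLAzer B/G FRET substrate, 2 h at room temperature.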

Assay [4] in a line: qHTS assay to identify small molecule antagonists of the estrogen receptor alpha (ER-alpha) signaling pathway - cell viability counter screen (AID 743074; calls by dose curve;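 also: HEK293 cells carrying ER-alpha-UAS-bla reporter stimulated with 17beta-estradiol; nearly all actives have a fitted effect of over 45% in size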).
Assay [5] addresses Estrogen receptor (Homo sapiens) (UniProt P03372). Kind of assay: qHTS assay to identify small molecule agonists of the estrogen receptor alpha (ER-alpha) signaling pathway (AID 743075; calls by dose curve; also: potency is read from the fitted curve at half-maximal effect).
Assay [6] has the same target. Kind of assay: qHTS assay to identify small molecule agonists of the estrogen receptor alpha (ER-alpha) signaling pathway using the BG1 cell line (AID 743079). Also: nearly all actives have a fitted effect of over 20% in size. Also: potency is read from the fitted curve at half-maximal effect.
Assay [7] is described as follows: qHTS assay to identify small molecule antagonists of the estrogen receptor alpha (ER-alpha) signaling pathway using the BG1 cell line (AID 743080; calls by dose curve;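 also: BG1 cells stimulated with 17beta-estradiol alongside compound; series mostly up to about 70 µM; nearly all actives have a fitted effect of over 25% in size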). The gist of the method:
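Luciferase inhibition measured with ONE-Glo after 30 min at RT in BG1Luc4E2 cells given test compounds and 17beta-estradiol for 21.5 h at 37 C; CellTiter-Fluor viability read in the same wells beforehand.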

Assay [8] can be described thus: qHTS assay to identify small molecule antagonists of the estrogen receptor alpha (ER-alpha) signaling pathway using the BG1 cell line - cell viability counter screen (AID 743081).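 Also: compound given together with 17beta-estradiol as the ER stimulus; series mostly up to about 70 µM; nearly all actives have a fitted effect of over 45% in size.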
A further assay concerns the target Aromatase (Homo sapiens) (UniProt P11511). Kind of assay: qHTS assay to identify aromatase inhibitors (AID 743083). Also: nearly all actives have a fitted effect of over 55% in size. Also: potency is read from the fitted curve at half-maximal effect.
A short description of assay [9]: qHTS assay to identify aromatase inhibitors - cell viability counter screen (AID 743084).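 Also: cells stimulated with testosterone during compound exposure; nearly all actives have a fitted effect of over 55% in size.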
For assay [10], the target named is Aryl hydrocarbon receptor (Homo sapiens) (UniProt P35869). Kind of assay: qHTS assay to identify small molecule that activate the aryl hydrocarbon receptor (AhR) signaling pathway (AID 743085).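 Also: HG2L7.5c1 human HepG2 liver cells with stably integrated DRE-driven firefly reporter; series mostly up to about 70 µM; nearly all actives have a fitted effect of over 15% in size.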 An outline of the steps:
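Stably transfected human liver carcinoma cells (HG2L7.5c1; 20 DRE-firefly luciferase) were incubated 5 h, dosed, and kept 24 h at 37C. Agonism was scored from increased luciferase luminescence.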

Assay [11] in a line: qHTS assay to identify small molecule that activate the aryl hydrocarbon receptor (AhR) signaling pathway - cell viability counter screen (AID 743086).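 Also: HepG2 liver cells carrying the AhR DRE luciferase reporter; series mostly up to about 70 µM; nearly all actives have a fitted effect of over 45% in size.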 An outline of the steps:
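HepG2-AhR-luc (HG2L7.5c1) cells, 4000/well, treated 24 h at 37 C with compound; viability measured as CellTiter-Fluor fluorescence after 30 min in the same wells as the luciferase read.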

The target of assay [12] is Peroxisome proliferator-activated receptor gamma (Homo sapiens) (UniProt P37231). Kind of assay: qHTS assay to identify small molecule antagonists of the peroxisome proliferator-activated receptor gamma (PPARg) signaling pathway (AID 743191; calls by dose curve; also: nearly all actives have a fitted effect of over 30% in size; also: potency is read from the fitted curve at half-maximal effect). An outline of the steps:
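GeneBLAzer PPARg UAS-bla HEK293H cells, 5 h post-plating, exposed to compounds 17 h at 37C. LiveBLAzer B/G FRET substrate added for 1 h at room temperature; beta-lactamase reporter read by fluorescence intensity.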

Assay [13] is described as follows: qHTS assay to identify small molecule antagonists of the peroxisome proliferator-activated receptor gamma (PPARg) signaling pathway - cell viability counter screen (AID 743194). Also: nearly all actives have a fitted effect of over 55% in size. Conditions: Potency: co-treated with 50 nM rosiglitazone unless noted. An outline of the steps: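 Cytotoxicity counter screen in PPARg-bla HEK293H cells, same wells as reporter assay. Compounds plus 50 nM rosiglitazone (final) for 17 h at 37 C, then viability read by CellTiter-Glo luminescence.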

The nature of assay [14]: qHTS assay for small molecule agonists of the antioxidant response element (ARE) signaling pathway (AID 743202; active = well fitted activation curve with a large enough effect in the signal ratio in the repeat runs, not every such curve was filed as active; inconclusive = weak or mixed curves, or effect the other way; inactive = no such curve, though single readings can be large or run the other way; the % refers to the signal ratio). The gist of the method:
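ARE-bla HepG2 cells (beta-lactamase reporter under the antioxidant response element), plated 5 hours, then exposed to compounds 16 hours at 37 C. LiveBLAzer B/G FRET substrate added for 2 hours at room temperature; fluorescence intensity read.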

A short description of assay [15]: qHTS assay for small molecule agonists of the antioxidant response element (ARE) signaling pathway - cell viability counter screen (AID 743203; calls by dose curve; also: nearly all actives have a fitted effect of over 55% in size; also: potency is read from the fitted curve at half-maximal effect). The gist of the method: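 HepG2 cells carrying ARE-driven beta-lactamase; 2,000 cells/well; 5 hrs plating; compound pinned from DMSO; 16 hrs 37C/5% CO2; CellTiter-Glo added; 30 min RT; luminescence.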
Assay [16] can be described thus: qHTS assay for small molecule activators of the heat shock response signaling pathway - cell viability counter screen (AID 743209). Also: nearly all actives have a fitted effect of over 50% in size. An outline of the steps:
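Luminescence from CellTiter-Glo, added after the beta-lactamase FRET read, gave the viability signal. Cells were HSE-bla HeLa treated with DMSO-dissolved compounds for 5 h at 37 C following overnight plating.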

A short description of assay [17]: qHTS assay for small molecule activators of the heat shock response signaling pathway (AID 743210; active = well fitted activation curve with a large enough effect in the signal ratio in the repeat runs, with a control signal flat, not every such curve was filed as active; inconclusive = weak or mixed curves; the % refers to the signal ratio; also: series mostly up to about 63 µM). An outline of the steps: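 HSE-bla HeLa cells (beta-lactamase reporter under heat shock response elements), plated overnight, then exposed to compounds 5 h at 37 C; LiveBLAzer B/G FRET substrate added, 2.5 h at room temperature, fluorescence intensity read.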
Assay [18] is described as follows: qHTS assay to identify small molecule agonists of the peroxisome proliferator-activated receptor delta (PPARd) signaling pathway - cell viability counter screen (AID 743211). Also: nearly all actives have a fitted effect of over 55% in size. Also: potency is read from the fitted curve at half-maximal effect. The gist of the method:
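In the same wells used for beta-lactamase reporter measurement, cytotoxicity is scored by CellTiter-Glo. HEK293H PPARd-bla cells receive compound for 17 h at 37C following a 5 h settling period.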

Assay [19] has as its target Peroxisome proliferator-activated receptor gamma (Homo sapiens) (UniProt P37231). Kind of assay: qHTS assay to identify small molecule agonists of the peroxisome proliferator-activated receptor gamma (PPARg) signaling pathway (AID 743094; active = well fitted activation curve with a large enough effect in the signal ratio in the repeat runs, not every such curve was filed as active; inconclusive = weak or mixed curves, or effect the other way; inactive = no such curve, though single readings can be large or run the other way; the % refers to the signal ratio; also: potency is read from the fitted curve at half-maximal effect). An outline of the steps: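 Beta-lactamase FRET fluorescence was the read-out after a 1 h room-temperature substrate step, following 17 h compound treatment at 37C of HEK293H cells expressing a UAS-driven bla reporter responsive to PPARg.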

“And” between values parts separate entries of the source, which are not always exact repeats. Equal values may be shown once. Where a structure was tested more than once in an assay, its records may differ in their call. The source made the active and inactive calls. Unless noted, calls follow the shape of the dose curve; as a rule, active = well fitted curve in the direction sought with a large enough effect in the repeat runs; inconclusive = weak or mixed curves; inactive = no such curve, though single readings can be large; an effect the other way counts as inactive or inconclusive.

Peroxisome proliferator-activated receptor gamma (Homo sapiens), sequence (P37231 whole entry, looked up): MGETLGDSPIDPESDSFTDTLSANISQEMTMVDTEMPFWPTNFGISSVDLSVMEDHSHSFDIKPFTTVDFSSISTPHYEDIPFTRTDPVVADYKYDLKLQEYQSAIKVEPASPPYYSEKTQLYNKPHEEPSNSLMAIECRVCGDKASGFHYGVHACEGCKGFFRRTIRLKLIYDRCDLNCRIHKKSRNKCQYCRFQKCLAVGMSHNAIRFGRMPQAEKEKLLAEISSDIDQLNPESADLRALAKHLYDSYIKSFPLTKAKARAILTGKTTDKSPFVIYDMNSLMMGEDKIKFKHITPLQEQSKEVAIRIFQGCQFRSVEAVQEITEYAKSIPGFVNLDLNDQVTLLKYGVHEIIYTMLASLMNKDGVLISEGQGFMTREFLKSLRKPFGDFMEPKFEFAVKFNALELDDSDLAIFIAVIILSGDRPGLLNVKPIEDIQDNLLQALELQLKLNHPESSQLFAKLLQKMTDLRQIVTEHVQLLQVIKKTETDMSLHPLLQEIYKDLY
Aromatase (Homo sapiens), sequence (P11511 whole entry, looked up): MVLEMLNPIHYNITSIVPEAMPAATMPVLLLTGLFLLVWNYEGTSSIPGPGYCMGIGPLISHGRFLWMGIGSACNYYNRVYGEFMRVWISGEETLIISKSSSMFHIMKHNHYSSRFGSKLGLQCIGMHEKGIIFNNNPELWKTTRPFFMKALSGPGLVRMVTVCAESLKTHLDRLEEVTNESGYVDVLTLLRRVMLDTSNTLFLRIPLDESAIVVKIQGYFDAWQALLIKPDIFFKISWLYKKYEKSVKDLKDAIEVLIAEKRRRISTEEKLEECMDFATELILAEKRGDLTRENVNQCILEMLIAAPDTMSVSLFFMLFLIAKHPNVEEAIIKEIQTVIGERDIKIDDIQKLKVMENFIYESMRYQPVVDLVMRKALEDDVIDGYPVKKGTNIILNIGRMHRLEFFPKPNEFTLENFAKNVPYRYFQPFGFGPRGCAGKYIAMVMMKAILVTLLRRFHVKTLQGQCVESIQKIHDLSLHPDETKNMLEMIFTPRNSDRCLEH
Estrogen receptor (Homo sapiens), sequence (P03372 whole entry, looked up): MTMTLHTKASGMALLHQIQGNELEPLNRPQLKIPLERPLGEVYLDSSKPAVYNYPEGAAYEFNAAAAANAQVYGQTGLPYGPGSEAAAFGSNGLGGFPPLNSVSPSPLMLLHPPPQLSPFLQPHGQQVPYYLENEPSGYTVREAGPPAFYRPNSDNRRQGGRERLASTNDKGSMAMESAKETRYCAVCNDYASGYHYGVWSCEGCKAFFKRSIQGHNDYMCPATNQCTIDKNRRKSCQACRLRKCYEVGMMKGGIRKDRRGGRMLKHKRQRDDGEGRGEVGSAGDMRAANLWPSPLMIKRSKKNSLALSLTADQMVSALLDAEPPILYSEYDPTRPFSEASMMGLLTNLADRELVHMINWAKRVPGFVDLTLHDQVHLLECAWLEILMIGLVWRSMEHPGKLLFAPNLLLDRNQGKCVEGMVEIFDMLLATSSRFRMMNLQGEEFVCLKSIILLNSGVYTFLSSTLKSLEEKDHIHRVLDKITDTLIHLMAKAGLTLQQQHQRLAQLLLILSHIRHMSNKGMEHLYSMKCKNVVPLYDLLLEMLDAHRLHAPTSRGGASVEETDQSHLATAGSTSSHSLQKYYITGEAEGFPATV
Aryl hydrocarbon receptor (Homo sapiens), sequence (P35869 whole entry, looked up): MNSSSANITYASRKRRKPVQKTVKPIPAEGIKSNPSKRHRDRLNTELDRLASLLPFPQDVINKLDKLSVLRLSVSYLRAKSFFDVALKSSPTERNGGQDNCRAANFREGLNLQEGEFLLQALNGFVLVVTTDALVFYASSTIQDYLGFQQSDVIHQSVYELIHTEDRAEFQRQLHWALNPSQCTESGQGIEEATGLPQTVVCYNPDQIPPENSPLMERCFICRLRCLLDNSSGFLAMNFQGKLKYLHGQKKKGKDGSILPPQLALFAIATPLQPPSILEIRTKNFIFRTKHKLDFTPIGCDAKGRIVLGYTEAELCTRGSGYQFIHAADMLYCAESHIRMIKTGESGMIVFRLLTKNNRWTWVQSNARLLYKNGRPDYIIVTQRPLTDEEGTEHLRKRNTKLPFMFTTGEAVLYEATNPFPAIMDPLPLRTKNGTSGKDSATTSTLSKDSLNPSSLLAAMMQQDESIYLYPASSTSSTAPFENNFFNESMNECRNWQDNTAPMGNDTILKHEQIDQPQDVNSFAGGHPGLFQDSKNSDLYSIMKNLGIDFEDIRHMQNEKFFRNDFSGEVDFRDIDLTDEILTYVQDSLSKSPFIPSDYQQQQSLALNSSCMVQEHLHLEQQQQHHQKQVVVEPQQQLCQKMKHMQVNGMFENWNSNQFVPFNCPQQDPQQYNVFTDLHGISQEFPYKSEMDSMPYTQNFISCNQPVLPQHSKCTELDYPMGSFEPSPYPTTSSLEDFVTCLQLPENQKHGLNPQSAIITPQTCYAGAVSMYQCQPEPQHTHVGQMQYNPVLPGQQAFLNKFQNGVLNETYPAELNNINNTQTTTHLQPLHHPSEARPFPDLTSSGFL

For `CCCCC(CC)COC(=O)Cl` (centres undefined), the Potency result in [1], in assay [2], in assay [3], in assay [4], in [5] and in assay [6] was “inactive” each time. Moreover, the Potency entry (in assay [7]; in assay [8]; with Aromatase (Homo sapiens); in [9]; in assay [10]; in assay [11]) was “inactive” throughout. The Potency result in [12], in [13], in assay [14], in [15], in [16] and in assay [17] was “inactive” in each case. Moreover, the Potency result in [18] was “inactive”.
In the case of `CCCCCCCCOC(=O)c1ccccc1C(=O)OCCCCCCCC`, the Potency entry in assay [1], in assay [2], in [3], in [4], in assay [5] and in assay [6] was “inactive” throughout. For the same compound, the Potency result (in assay [7]; in assay [8]; with Aromatase (Homo sapiens); in [9]; in [10]; in assay [11]) was “inactive” each time. Also, the Potency entry in [12], in [13], in [14], in assay [15], in assay [16] and in [17] was “inactive” in each case. For the same compound, in assay [18], the Potency entry was “inactive”. The Potency result in [19] is “inactive and 54.8 µM (active)”.
Regarding `c1ccc(-c2cccc(-c3ccccc3)c2)cc1`, the Potency result in assay [1], in [2], in assay [3], in [4], in assay [5] and in assay [8] was “inactive” each time. The Potency entry (in the assay with Aromatase (Homo sapiens); in [9]; in assay [11]; in assay [19]; in [12]; in [13]) was “inactive” throughout. Also, the Potency entry in assay [14], in assay [15], in [16] and in [17] was “inactive” throughout. The Potency in assay [6] was 21.9 µM (active) and 10.9 µM (active).
Take `CCOCN(C(=O)CCl)c1c(C)cccc1CC`: the Potency in [1] is 64.8 µM (active) and 61.1 µM (active); in assay [3] it was 24.5 µM [inconclusive] (active); in the assay with Aromatase (Homo sapiens), 28.9 µM (active) and 54.5 µM (active); in assay [15], 14.5 µM (active) and 21.7 µM (active); in [18], 41.2 µM (active). For the same compound, the Potency result in [2], in [4], in assay [5], in [6], in assay [7] and in assay [8] was “inactive” throughout. The Potency entry in assay [11] and in assay [13] was “inactive” in each case.
Turning to `COC(=O)c1sccc1S(=O)(=O)NC(=O)Nc1nc(C)nc(OC)n1`, the Potency result in assay [1], in [2], in [3], in [4], in assay [5] and in assay [6] was “inactive” in each case. For the same compound, the Potency result (in assay [7]; in assay [8]; with Aromatase (Homo sapiens); in assay [9]; in [11]; in [12]) was “inactive” in each case. Also, the Potency result in [14], in assay [15], in [16], in [17] and in [18] was “inactive” throughout.
On to `CCC(C)(c1ccc(O)cc1)c1ccc(O)cc1`, for which the Potency in [1] was 61.1 µM (active); in assay [3], 616 nM [inconclusive] (active) and 309 nM [inconclusive] (active); in [5], 195 nM [inconclusive] (active) and 1.95 µM [inconclusive] (active); in assay [6], 243 nM (active) and 273 nM (active); in the assay with Aromatase (Homo sapiens) it was 61.1 µM (active) and inactive; in [12], 30.9 µM (active) and 38.9 µM (active). Also, the Potency entry in assay [2], in assay [4], in assay [7], in [8], in [9] and in [10] was “inactive” in each case. For the same compound, the Potency entry in assay [11], in [13], in assay [15] and in [16] was “inactive” throughout.
With `NNC(=S)NN`, the Potency result in assay [1], in assay [3], in [4], in [5], in assay [6] and in [7] was “inactive” throughout. The Potency entry (in [8]; with Aromatase (Homo sapiens); in assay [9]; in assay [11]; in [19]; in assay [12]) was “inactive” throughout. Further, the Potency result in assay [13], in assay [14], in assay [15] and in assay [16] was “inactive” throughout. For the same compound, in assay [2], the Potency result is “inactive and 61.1 µM (active)”.
